Measurements: PubChem BioAssay (NCATS)
Records with an inconclusive call do not appear. Active and inactive are the calls of the source. The call rests on the fitted dose curve; in most records, active means well fitted curve in the direction sought with a large enough effect; inconclusive means small, poorly fitted or top-dose-only effect, or another doubt; inactive means no such curve, though single readings can be large; an effect the other way counts as inactive or inconclusive.

Key:
[1] = test system: WaGa; test: qHTS assay to identify novel small-molecules to repurpose for Merkel cell carcinoma treatment (AID 1296009); conditions: MCC and control cell lines, CellTiter-Glo viability, 72 h; series mostly up to 46 µM; further: nearly all actives have a fitted effect of over 60% in size; further: potency means the concentration at half of the fitted maximal effect
Procedure, shortened: (§1)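 Cells were incubated with compound for 72 hr at 37 degree celsius before CellTiter-Glo addition. Luminescence was normalized with no-cell wells as full cytotoxicity and DMSO as baseline.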

[2] = test system: C33A; test: Primary qHTS to identify gynecologic anti-cancer compounds using libraries of approved drugs and bioactive compounds (AID 1345084); conditions: Gynecologic cancer cell panel viability, ATPlite luminescence, 48 h; series mostly up to 57.5 µM; further: nearly all actives have a fitted effect of over 55% in size; further: potency means the concentration at half of the fitted maximal effect
Procedure, shortened: (§2)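 Five-point cytotoxicity, 48 h drug exposure at 37 C, 5% CO2, on cells seeded 16 h beforehand. ATP content read by ATPlite luminescence.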

[3] = test system: CAOV3; test: as above; conditions: Gynecologic cancer cell panel viability, ATPlite luminescence, 48 h; series mostly up to 57.5 µM
Procedure, shortened: as §2

[4] = test system: CASKI; test: as above; conditions: Gynecologic cancer cell panel viability, ATPlite luminescence, 48 h; series mostly up to 57.5 µM
Procedure, shortened: as §2

[5] = test system: Es-2; test: as above; conditions: Gynecologic cancer cell panel viability, ATPlite luminescence, 48 h; series mostly up to 57.5 µM
Procedure, shortened: as §2

[6] = test system: HeLa; test: as above; conditions: Gynecologic cancer cell panel viability, ATPlite luminescence, 48 h; series mostly up to 57.5 µM
Procedure, shortened: as §2

[7] = test system: Hek293T; test: as above; conditions: Gynecologic cancer cell panel viability, ATPlite luminescence, 48 h, control line for the selectivity index; series mostly up to 57.5 µM
Procedure, shortened: as §2

[8] = test system: JEG-3; test: as above; conditions: Gynecologic cancer cell panel viability, ATPlite luminescence, 48 h; series mostly up to 57.5 µM
Procedure, shortened: as §2

[9] = test system: OV90; test: as above; conditions: Gynecologic cancer cell panel viability, ATPlite luminescence, 48 h; series mostly up to 57.5 µM
Procedure, shortened: as §2

[10] = test system: PA-1; test: as above; conditions: Gynecologic cancer cell panel viability, ATPlite luminescence, 48 h; series mostly up to 57.5 µM
Procedure, shortened: as §2

[11] = test system: SKOV3; test: as above; conditions: Gynecologic cancer cell panel viability, ATPlite luminescence, 48 h; series mostly up to 57.5 µM
Procedure, shortened: as §2

[12] = test system: Tov-21-G; test: as above; conditions: Gynecologic cancer cell panel viability, ATPlite luminescence, 48 h; series mostly up to 57.5 µM
Procedure, shortened: as §2

[13] = test system: Tov112D; test: as above; conditions: Gynecologic cancer cell panel viability, ATPlite luminescence, 48 h; series mostly up to 57.5 µM
Procedure, shortened: as §2

[14] = qHTS assay to identify inhibitors of the type 1 interferon - major histocompatibility complex class I in skeletal muscle: Counter screen cell viability and HiBit confirmation (AID 1347412); conditions: iHSKM muscle cells + IFN-b, HiBiT or CellTiter-Glo, 24 h; for activity change, negative = inhibition: at 45.9 µM (top of the series); further: potency means the concentration at half of the fitted maximal effect; on all read-outs here: nearly all actives have a fitted effect of over 60% in size
Procedure, shortened: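 HLA-B*08:01–HiBiT knock-in immortalized human myoblasts (C25cl48) stimulated with 4.0 ng/ml human IFN-beta and dosed with compound in a 12-point 1:3 titration (top final 46 uM). After 24 hrs at 37 C, HiBiT lytic luminescence or CellTiter Glo ATP read out.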

[15] = test system: UISO; test: qHTS assay to identify novel small-molecules to repurpose for Merkel cell carcinoma treatment (AID 1296009); conditions: MCC and control cell lines, CellTiter-Glo viability, 72 h; series mostly up to 46 µM; further: nearly all actives have a fitted effect of over 60% in size; further: potency means the concentration at half of the fitted maximal effect
Procedure, shortened: as §1

[16] = Drug repurposing screens with cells derived from glioblastoma tumor samples (AID 1345199); conditions: GBM patient neurospheres viability, ATP luminescence, 48 h; further: nearly all actives have a fitted effect of over 40% in size
Procedure, shortened: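 Four patient lines of CD133+ GBM neurospheres were screened at several concentrations; hits were retested in those lines plus three slower-growing GBM lines, using 48-hour treatment and ATP-based viability.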
On the % scale 0 is the no-effect control and ±100 the full control effect.

CNC(=O)c1ccc(N2C(=S)N(c3cnc(C#N)c(C(F)(F)F)c3)C(=O)C23CCC3)cc1F
inactive: Potency [2] | Potency [3] | Potency [4] | Potency [5] | Potency [6] | Potency [7] | Potency [8] | Potency [9] | Potency [10] | Potency [11] | Potency [12] | Potency [13]
active: Potency [1] 9.35 µM

Cn1c2cc(S(C)=O)sc2c2cnn(Cc3cccc(N)c3)c(=O)c21 (stereo unspecified)
inactive: Potency [1]

COc1cc(C(=O)N2CCC(N3CCN(C)CC3)CC2)ccc1Nc1ncc2c(n1)N(C)c1ccccc1C(=O)N2C
inactive: Potency [2] | Potency [5] | Potency [7] | Potency [8] | Potency [9] | activity change, negative = inhibition ([14]; Viability) -1.11%
active: Potency [1] 16.6 µM | Potency [11] 8.91 µM

CC[C@H](CO)Nc1nc(NCc2ccccc2)c2ncn(C(C)C)c2n1
inactive: Potency [1] | activity change, negative = inhibition ([14]; Viability) -8.22%
active: Potency ([14]; HiBiT) 17.6 µM

CC(=O)c1c(C)c2cnc(Nc3ccc(N4CCNCC4)cn3)nc2n(C2CCCC2)c1=O
inactive: Potency [1] | activity change, negative = cytotoxicity [2] 9.39% [at 6.55 µM] | activity change, negative = cytotoxicity [3] 11.3% [at 6.55 µM] | activity change, negative = cytotoxicity [4] 12% [at 6.55 µM] | activity change, negative = cytotoxicity [5] 0.0946% [at 6.55 µM] | activity change, negative = cytotoxicity [6] -1.33% [at 6.55 µM] | activity change, negative = cytotoxicity [7] 25.4% [at 6.55 µM] | activity change, negative = cytotoxicity [8] -5.97% [at 6.55 µM] | activity change, negative = cytotoxicity [9] 15% [at 6.55 µM] | activity change, negative = cytotoxicity [10] -9.61% [at 6.55 µM] | activity change, negative = cytotoxicity [11] 4.84% [at 6.55 µM] | activity change, negative = cytotoxicity [12] -13.1% [at 6.55 µM] | activity change, negative = cytotoxicity [13] -4.97% [at 6.55 µM]

Cc1cn2cc(C(=O)N(C)CCO)cc(N[C@@H]3CCOc4cccc(C)c43)c2n1
inactive: Potency [1] | Potency [2] | Potency [3] | Potency [4] | Potency [5] | Potency [6] | Potency [7] | Potency [8] | Potency [9] | Potency [11] | Potency [12] | Potency [13]

Cc1ccc(S(=O)(=O)Nc2cc(Cl)ccc2C(=O)Nc2nc(-c3ccccc3)cs2)cc1
inactive: Potency [1]

O=C(NC1CCNCC1)c1[nH]ncc1NC(=O)c1c(Cl)cccc1Cl
active: Potency [15] 1.32 µM | Potency ([14]; HiBiT) 0.442 µM
inactive: activity change, negative = inhibition ([14]; Viability) 4.1%

O=c1[nH]c(=O)n(C2CCCO2)cc1F (stereo unspecified)
inactive: Potency [15] | activity, negative = cell killing ([16]; at 45.9 µM (top of the series), tumour line B) -6.45% | activity, negative = cell killing ([16]; at 45.9 µM (top of the series), tumour line D) -14.2% | activity, negative = cell killing ([16]; at 46 µM (top of the series), tumour line A) -9.36% | activity, negative = cell killing ([16]; at 46.1 µM (top of the series), tumour line C) -4%

Cc1ccc(C(=O)Nc2cccc(C(F)(F)F)c2)cc1-c1ccc2nc(NCCN3CCOCC3)ncc2c1
active: Potency [4] 14.1 µM | Potency [5] 11.2 µM | Potency [6] 11.2 µM | Potency [9] 6.31 µM | Potency [10] 12.6 µM | Potency [11] 15.8 µM | Potency [12] 14.1 µM
inactive: Potency [1] | Potency [7]

CN1CCC(CNc2ccc3ncc(-c4cccc(OC(F)(F)F)c4)n3n2)CC1
active: Potency ([14]; HiBiT) 22.2 µM | Potency ([14]; Viability) 31.3 µM
inactive: Potency [1] | Potency [2] | Potency [5] | Potency [6] | Potency [7] | Potency [8] | Potency [9] | Potency [10] | Potency [12] | Potency [13]

CN(C)Cc1c(C(=O)NCCOc2ccc(C(=O)NO)cc2)oc2ccccc12
active: Potency [1] 0.332 µM | Potency [2] 4.47 µM | Potency [4] 3.98 µM | Potency [5] 5.01 µM | Potency [6] 2.82 µM | Potency [7] 2.82 µM | Potency [8] 3.55 µM | Potency [9] 1.58 µM | Potency [10] 1 µM | Potency [11] 7.08 µM | Potency [12] 7.94 µM | Potency [13] 3.16 µM | Potency ([14]; HiBiT) 0.787 µM
inactive: activity change, negative = inhibition ([14]; Viability) -5.27%

Cn1c(=O)n(-c2ccc(C(C)(C)C#N)cc2)c2c3cc(-c4cnc5ccccc5c4)ccc3ncc21
active: Potency [3] 0.562 µM | Potency [7] 0.794 µM | Potency [9] 1.41 µM
inactive: Potency [1] | Potency [6] | Potency [8]

CCCCOc1c(C(=O)c2c(F)cc(C)cc2F)cnc2n[nH]cc12
inactive: Potency [1] | Potency [2] | Potency [3] | Potency [4] | Potency [8] | Potency [11]
active: Potency [6] 8.91 µM | Potency [10] 7.94 µM

Cc1c(NC(=O)OC[C@@H]2COCCN2)cn2ncnc(Nc3ccc4c(cnn4Cc4cccc(F)c4)c3)c12
inactive: Potency [1] | Potency [2] | Potency [5] | Potency [6] | Potency [7] | Potency [8] | Potency [12] | Potency [13]

Cc1c(C)n(Cc2ccc(-c3ccccc3C(=O)O)cc2)c2ccc(C(=O)N[C@@H](C)c3ccc([N+](=O)[O-])cc3)cc12
inactive: Potency [2] | Potency [3] | Potency [4] | Potency [5] | Potency [6] | Potency [7] | Potency [8] | Potency [9] | Potency [12] | Potency [13]
active: Potency [1] 0.469 µM

COc1cc(OC2CCN(C)CC2)ccc1Nc1ncc2c(n1)n(C1CCCC1)c(=O)n2C
active: Potency [1] 23.5 µM

Cc1cccc(C=NNc2cc(N3CCOCC3)nc(OCCc3ccccn3)n2)c1
inactive: Potency [1]

O=c1c2ccccc2nc2n1CCc1c-2[nH]c2ccccc12
inactive: Potency [1] | Potency [2] | Potency [3] | Potency [4] | Potency [5] | Potency [6] | Potency [7] | Potency [8] | Potency [9] | Potency [10] | Potency [12] | Potency [13]
